Measured values reported in PubChem BioAssay (EPA / NIEHS).
Inconclusive results are not listed. The source made the active and inactive calls. Rule for the calls, unless noted: active = hit-call score of the fitted dose curve at least 0.9, where 1 is the maximum; inactive = score below 0.9.

Key:
[1] = target: Oxysterols receptor LXR-alpha (Homo sapiens) (UniProt Q13133); test: ATG_LXRa_TRANS: Attagene TRANS-FACTORIAL HepG2 Assay for human Liver X Receptor alpha (LXRa) (AID 2282980; active = hit-call score of the fitted dose curve at least 0.9, where 1 is the maximum); conditions: HepG2 Attagene TRANS reporter, LXRa transactivation
Outline: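 Chemical-induced reporter mRNA measured by RT-PCR with fluorescent labelling and capillary electrophoresis after 24 h dosing of transiently transfected HepG2 cells expressing exogenous NR-Gal4 chimeras; increases scored against DMSO baseline.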

[2] = target: Oxysterols receptor LXR-beta (Homo sapiens) (UniProt P55055); test: ATG_LXRb_TRANS: Attagene TRANS-FACTORIAL HepG2 Assay for human Liver X Receptor beta (LXRb) (AID 2282981; active = hit-call score of the fitted dose curve at least 0.9, where 1 is the maximum); conditions: HepG2 Attagene TRANS GAL4-LXRb reporter, mRNA
Outline: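 After 24 h of chemical treatment, transfected HepG2 cells yield total RNA; reporter cDNA is PCR-amplified, FAM-labelled, HpaI-cut and run on capillary electrophoresis. Signal reflects chimeric LXRb-Gal4 activity on GAL4-UAS reporters.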

[3] = ATG_M_06_TRANS: Attagene TRANS-FACTORIAL HepG2 Assay for M06 Transcription Factor (Internal Marker) (AID 2282983; active = hit-call score of the fitted dose curve at least 0.9, where 1 is the maximum); conditions: HepG2 Attagene TRANS M06 internal marker reporter
Outline: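 Background-control reporter readout: after 24 h chemical exposure of transiently transfected HepG2 (GAL4-UAS reporter units), mRNA quantified by RT-PCR with fluorescent labeling and capillary electrophoresis. Gain-of-signal fitting against DMSO baseline.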

[4] = target: Transcriptional activator Myb (Homo sapiens) (UniProt P10242); test: ATG_Myb_CIS: Attagene CIS-FACTORIAL HepG2 Assay for human Myeloblastosis (Myb) Proto-Oncogene Transcription Factor (AID 2282986); conditions: HepG2 Attagene CIS-FACTORIAL Myb reporter transcription; actives raise or lower the signal
Outline: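 In this HepG2 transient-transfection format, cis-regulated reporter mRNA is quantified 24 h post-dosing by RT-PCR with capillary electrophoresis, fitted bidirectionally to DMSO baseline.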

[5] = target: Nuclear respiratory factor 1 (Homo sapiens) (UniProt Q16656); test: ATG_NRF1_CIS: Attagene CIS-FACTORIAL HepG2 Assay for human Nuclear Respiratory Factor 1 (NRF1) Orphan Gene (AID 2282987); conditions: HepG2 NRF1 cis-element reporter, Attagene multiplex; actives raise or lower the signal
Outline: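 Using DMSO as baseline, gain- or loss-of-signal was fitted for reporter mRNA levels in HepG2 cells transiently transfected with cis-regulated reporter units. Samples were taken 24 h after dosing and read by RT-PCR with capillary electrophoresis.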

[6] = ATG_NFI_CIS: Attagene CIS-FACTORIAL HepG2 Assay for human Nuclear Factor I (NFI) (AID 2282989); conditions: HepG2 cis-regulatory reporter, NFI response element transcription; actives raise or lower the signal
Outline: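 Reporter transcription driven by endogenous transcription factors in HepG2 cells; 24 h treatment. Quantitation by labelled RT-PCR fragments on capillary electrophoresis, gain- or loss-of-signal relative to DMSO.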

[7] = target: Myc proto-oncogene protein (Homo sapiens) (UniProt P01106); test: ATG_Myc_CIS: Attagene CIS-FACTORIAL HepG2 Assay for human Myelocytomatosis (Myc) Proto-Oncogene Transcription Factor (AID 2282990); conditions: HepG2, Attagene cis-reporter transcription factor activity; actives raise or lower the signal
Outline: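 HepG2, transient MRTU transfection (cis promoters, endogenous TFs); 24 h dosing; TriZol RNA → oligo(dT) RT → PCR → 6-FAM primer extension → HpaI cut → CE. Bidirectional fit vs DMSO.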

[8] = ATG_NRF2_ARE_CIS: Attagene CIS-FACTORIAL HepG2 Assay for human Nuclear Factor Erythroid 2 Related Factor 2 (NFR2) response to Antioxidant Response Elements (ARE) (AID 2282992); conditions: HepG2 Attagene ARE/NRF2 reporter, transcription factor activity; actives raise or lower the signal
Outline: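 Endogenous transcription factor activity read out as reporter transcript levels (RT-PCR plus capillary electrophoresis, fluorescence) in transiently transfected HepG2 cells. Measured at 24 h after dosing; gain or loss of signal fitted versus DMSO.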

[9] = ATG_Oct_MLP_CIS: Attagene CIS-FACTORIAL HepG2 Assay for human Octamer-Binding Transcription Factor (Oct) (AID 2282993); conditions: HepG2 Attagene cis-factorial Oct reporter, mRNA; actives raise or lower the signal
Outline: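 Transfected HepG2 cells, 24 h treatment. Reporter mRNA quantified by RT-PCR–capillary electrophoresis; bidirectional fitting against DMSO.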

[10] = target: Cellular tumor antigen p53 (Homo sapiens) (UniProt P04637); test: ATG_p53_CIS: Attagene CIS-FACTORIAL HepG2 Assay for human p53 Transcription Factor (AID 2282994); conditions: HepG2 p53 cis-element reporter, Attagene mRNA; actives raise or lower the signal
Outline: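 Endogenous p53 activity read in transiently transfected HepG2 from a cis-element-driven reporter transcript after 24 h exposure. RNA reverse-transcribed, PCR-amplified, fluorescently labelled and sized by capillary electrophoresis; gain or loss fitted against DMSO baseline.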

[11] = BSK_3C_TissueFactor: BioMAP Diversity Plus: 3C Assay for Tissue Factor Biomarker Activity (AID 2282997); conditions: BioMAP 3C HUVEC, tissue factor biomarker readout; actives raise or lower the signal
Outline: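 Tissue factor on primary human umbilical vein endothelium was read by ELISA 24 h after dosing, gain or loss relative to DMSO. Cytotoxicity ran alongside via SRB (0.1%, TCA-fixed, 560 nm).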

[12] = BSK_3C_uPAR: BioMAP Diversity Plus: 3C Assay for Urokinase-type plasminogen activator receptor (uPAR) Biomarker Activity (AID 2282998); conditions: BioMAP 3C HUVEC, uPAR biomarker ELISA; actives raise or lower the signal
Outline: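 Readout: ELISA for surface uPAR. System: human umbilical vein endothelial primary cells, 24 h after chemical exposure. Analysis: bidirectional fit, DMSO baseline.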

[13] = BSK_3C_VCAM1: BioMAP Diversity Plus: 3C Assay for Vascular cell adhesion molecule 1 (VCAM1) Biomarker Activity (AID 2282999); conditions: BioMAP 3C HUVEC, VCAM1 ELISA, cytokine-stimulated; actives raise or lower the signal
Outline: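 Activity fitted in both directions relative to DMSO, with ELISA measurement of the surface marker on primary HUVEC (3C) at 24 h post-treatment; parallel SRB staining (0.1% SRB, TCA-fixed, 560 nm) flagged overt cytotoxicity.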

[14] = BSK_4H_Eotaxin3: BioMAP Diversity Plus: 4H Assay for Eotaxin 3 Biomarker Activity (AID 2283000); conditions: primary human endothelial cells (HUVEC); actives raise or lower the signal
Outline: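 Human umbilical vein endothelial cells (BSK_4H system) dosed with test chemical; Eotaxin-3 (CCL26) measured by ELISA 24 h after dosing. Bidirectional curve fitting relative to DMSO negative control as baseline.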

[15] = target: human Peroxisome Proliferator-activated Receptor alpha (PPARa), PPARA (gene 5465) (UniProt Q07869); test: ATG_PPARa_TRANS: Attagene TRANS-FACTORIAL HepG2 Assay for human Peroxisome Proliferator-activated Receptor alpha (PPARa) (AID 2283001; active = hit-call score of the fitted dose curve at least 0.9, where 1 is the maximum;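 for AC50: potency for gain of reporter signal over DMSO so agonist or activator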)
Outline: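 Transfected HepG2 cells treated with test chemical for 24 h. RNA isolated, reverse-transcribed with oligo(dT), PCR-amplified, FAM-labelled and HpaI-digested. Fragments sized by capillary electrophoresis; gain-of-signal fit relative to DMSO.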

[16] = target: Glucocorticoid receptor (Homo sapiens) (UniProt P04150); test: ATG_GR_TRANS: Attagene TRANS-FACTORIAL HepG2 Assay for human Glucocorticoid Receptor (GR) (AID 2282978; active = hit-call score of the fitted dose curve at least 0.9, where 1 is the maximum;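 note: activators score as hits since higher reporter transcript over DMSO is fitted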); conditions: HepG2 Attagene TRANS GR reporter, mRNA transcription
Outline: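 Exogenous NR-GAL4 fusion activity was assessed through induced GAL4-UAS reporter transcripts in transfected human HepG2 cells, quantified after 24 h by RT-PCR and fluorescent capillary electrophoresis with DMSO as baseline.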

[17] = ATG_M_32_TRANS: Attagene TRANS-FACTORIAL HepG2 Assay for M32 Transcription Factor (Internal Marker) (AID 2282984; active = hit-call score of the fitted dose curve at least 0.9, where 1 is the maximum); conditions: HepG2 Attagene TRANS M32 internal marker reporter
Outline: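 Cell-based TRANS-format assay in HepG2: exogenous chimeric GAL4 reporter units transiently expressed, compounds applied 24 h. Reporter mRNA detected by RT-PCR plus capillary electrophoresis; this readout is an internal background marker.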

[18] = ATG_NF_kB_CIS: Attagene CIS-FACTORIAL HepG2 Assay for human Nuclear Factor Kappa B (NF-kB) (AID 2282991); conditions: HepG2 Attagene cis-factorial NF-kB reporter mRNA; actives raise or lower the signal
Outline: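 Endpoint from a 52-component multiplexed HepG2 reporter panel: cis-regulated transcription units transiently transfected, 24 h dosing, reporter mRNA quantified by RT-PCR and capillary electrophoresis, scored as increase or decrease against DMSO.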

[19] = target: Bile acid receptor (Homo sapiens) (UniProt Q96RI1); test: ATG_FXR_TRANS: Attagene TRANS-FACTORIAL HepG2 Assay for Farnesoid X Receptor (FXR) (AID 2282979; active = hit-call score of the fitted dose curve at least 0.9, where 1 is the maximum;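 note: hits raise reporter mRNA above DMSO so AC50 marks FXR activation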); conditions: HepG2 Attagene TRANS FXR-GAL4 reporter transcription
Outline: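 Reporter transcripts from transfected HepG2 cells were measured 24 h after dosing, using RT-PCR with capillary electrophoresis of 6-FAM-labelled fragments. The read-out reflects activity of exogenous FXR-Gal4 chimera on GAL4-UAS units, with induction relative to DMSO.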

[20] = target: Nuclear receptor subfamily 4 group A member 2 (Homo sapiens) (UniProt P43354); test: ATG_NURR1_TRANS: Attagene TRANS-FACTORIAL HepG2 Assay for human Nuclear Receptor Related Protein 1 (NURR1) (AID 2282985; active = hit-call score of the fitted dose curve at least 0.9, where 1 is the maximum); conditions: HepG2 Attagene TRANS reporter, mRNA readout
Outline: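 Measures transcriptional activation by an exogenous NR-Gal4 chimera in transfected HepG2 liver cells. After 24 h, reporter RNA is reverse-transcribed, amplified and resolved by capillary electrophoresis; DMSO defines baseline.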

Measured: AC50

Nuclear respiratory factor 1 (Homo sapiens), sequence (Q16656 whole entry, looked up): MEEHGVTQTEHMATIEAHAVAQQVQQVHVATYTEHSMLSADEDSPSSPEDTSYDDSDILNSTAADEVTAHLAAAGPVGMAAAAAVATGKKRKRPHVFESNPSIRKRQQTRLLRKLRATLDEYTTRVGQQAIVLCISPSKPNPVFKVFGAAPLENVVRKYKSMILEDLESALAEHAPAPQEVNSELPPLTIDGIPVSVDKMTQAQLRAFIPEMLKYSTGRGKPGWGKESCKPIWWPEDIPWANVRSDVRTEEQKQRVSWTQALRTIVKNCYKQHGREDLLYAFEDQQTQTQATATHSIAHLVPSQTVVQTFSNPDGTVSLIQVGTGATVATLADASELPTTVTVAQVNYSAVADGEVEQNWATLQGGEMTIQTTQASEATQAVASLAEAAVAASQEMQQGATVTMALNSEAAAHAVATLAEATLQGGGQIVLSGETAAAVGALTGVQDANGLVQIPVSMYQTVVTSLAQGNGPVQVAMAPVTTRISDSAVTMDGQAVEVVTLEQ
Transcriptional activator Myb (Homo sapiens), sequence (P10242 whole entry, looked up): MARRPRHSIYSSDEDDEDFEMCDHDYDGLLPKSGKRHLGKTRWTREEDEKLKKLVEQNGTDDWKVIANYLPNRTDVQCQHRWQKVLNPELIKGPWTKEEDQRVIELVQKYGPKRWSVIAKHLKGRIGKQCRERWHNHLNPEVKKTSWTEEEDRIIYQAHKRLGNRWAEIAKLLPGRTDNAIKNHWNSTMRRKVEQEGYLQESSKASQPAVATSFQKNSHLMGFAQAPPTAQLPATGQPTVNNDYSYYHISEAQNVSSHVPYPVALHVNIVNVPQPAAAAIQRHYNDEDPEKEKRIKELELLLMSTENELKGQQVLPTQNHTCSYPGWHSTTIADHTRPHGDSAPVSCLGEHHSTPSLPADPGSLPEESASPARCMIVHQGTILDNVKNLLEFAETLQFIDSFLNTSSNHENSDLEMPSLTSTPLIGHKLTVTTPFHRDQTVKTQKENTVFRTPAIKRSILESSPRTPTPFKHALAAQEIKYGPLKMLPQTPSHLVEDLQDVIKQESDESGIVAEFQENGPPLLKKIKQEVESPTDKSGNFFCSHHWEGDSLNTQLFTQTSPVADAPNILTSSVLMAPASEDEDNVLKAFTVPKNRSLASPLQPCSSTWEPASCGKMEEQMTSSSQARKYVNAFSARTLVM
Cellular tumor antigen p53 (Homo sapiens), sequence (P04637 whole entry, looked up): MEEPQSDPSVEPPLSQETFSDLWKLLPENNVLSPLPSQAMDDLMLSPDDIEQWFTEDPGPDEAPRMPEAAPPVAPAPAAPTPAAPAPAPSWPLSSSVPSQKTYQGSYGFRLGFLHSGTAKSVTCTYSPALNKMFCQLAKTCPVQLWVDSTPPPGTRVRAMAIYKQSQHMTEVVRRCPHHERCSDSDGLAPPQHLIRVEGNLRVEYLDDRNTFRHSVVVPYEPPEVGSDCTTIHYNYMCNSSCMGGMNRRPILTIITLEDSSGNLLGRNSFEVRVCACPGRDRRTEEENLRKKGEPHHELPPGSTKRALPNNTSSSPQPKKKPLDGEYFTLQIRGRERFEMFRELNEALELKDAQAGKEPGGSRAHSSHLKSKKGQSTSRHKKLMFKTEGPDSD
Oxysterols receptor LXR-alpha (Homo sapiens), sequence (Q13133 whole entry, looked up, the tested form may be a part): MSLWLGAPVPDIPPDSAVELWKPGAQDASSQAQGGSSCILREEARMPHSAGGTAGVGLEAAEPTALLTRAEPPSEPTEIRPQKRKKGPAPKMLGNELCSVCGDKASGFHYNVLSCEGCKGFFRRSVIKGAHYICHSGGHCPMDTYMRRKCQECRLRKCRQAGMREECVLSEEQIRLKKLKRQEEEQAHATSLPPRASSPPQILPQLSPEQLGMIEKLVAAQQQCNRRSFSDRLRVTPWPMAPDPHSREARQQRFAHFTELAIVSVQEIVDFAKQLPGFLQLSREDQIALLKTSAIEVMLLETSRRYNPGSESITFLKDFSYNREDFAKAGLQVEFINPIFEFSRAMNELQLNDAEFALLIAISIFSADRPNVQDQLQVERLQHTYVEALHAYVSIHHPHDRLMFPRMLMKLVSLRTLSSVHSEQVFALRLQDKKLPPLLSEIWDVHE
human Peroxisome Proliferator-activated Receptor alpha (PPARa), PPARA (gene 5465), sequence (Q07869 whole entry, looked up, the tested form may be a part): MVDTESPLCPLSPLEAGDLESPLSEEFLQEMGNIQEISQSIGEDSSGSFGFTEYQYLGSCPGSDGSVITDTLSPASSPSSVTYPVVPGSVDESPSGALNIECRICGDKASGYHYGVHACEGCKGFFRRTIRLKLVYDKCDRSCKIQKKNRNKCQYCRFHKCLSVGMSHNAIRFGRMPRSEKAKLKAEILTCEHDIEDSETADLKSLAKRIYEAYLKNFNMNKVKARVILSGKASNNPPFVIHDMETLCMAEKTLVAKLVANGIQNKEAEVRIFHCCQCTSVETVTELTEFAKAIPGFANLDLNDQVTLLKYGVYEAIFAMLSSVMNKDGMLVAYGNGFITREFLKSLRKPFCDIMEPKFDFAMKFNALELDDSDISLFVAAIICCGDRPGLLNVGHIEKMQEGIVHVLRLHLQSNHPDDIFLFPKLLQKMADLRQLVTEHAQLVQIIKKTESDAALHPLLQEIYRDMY
Glucocorticoid receptor (Homo sapiens), sequence (P04150 whole entry, looked up, the tested form may be a part): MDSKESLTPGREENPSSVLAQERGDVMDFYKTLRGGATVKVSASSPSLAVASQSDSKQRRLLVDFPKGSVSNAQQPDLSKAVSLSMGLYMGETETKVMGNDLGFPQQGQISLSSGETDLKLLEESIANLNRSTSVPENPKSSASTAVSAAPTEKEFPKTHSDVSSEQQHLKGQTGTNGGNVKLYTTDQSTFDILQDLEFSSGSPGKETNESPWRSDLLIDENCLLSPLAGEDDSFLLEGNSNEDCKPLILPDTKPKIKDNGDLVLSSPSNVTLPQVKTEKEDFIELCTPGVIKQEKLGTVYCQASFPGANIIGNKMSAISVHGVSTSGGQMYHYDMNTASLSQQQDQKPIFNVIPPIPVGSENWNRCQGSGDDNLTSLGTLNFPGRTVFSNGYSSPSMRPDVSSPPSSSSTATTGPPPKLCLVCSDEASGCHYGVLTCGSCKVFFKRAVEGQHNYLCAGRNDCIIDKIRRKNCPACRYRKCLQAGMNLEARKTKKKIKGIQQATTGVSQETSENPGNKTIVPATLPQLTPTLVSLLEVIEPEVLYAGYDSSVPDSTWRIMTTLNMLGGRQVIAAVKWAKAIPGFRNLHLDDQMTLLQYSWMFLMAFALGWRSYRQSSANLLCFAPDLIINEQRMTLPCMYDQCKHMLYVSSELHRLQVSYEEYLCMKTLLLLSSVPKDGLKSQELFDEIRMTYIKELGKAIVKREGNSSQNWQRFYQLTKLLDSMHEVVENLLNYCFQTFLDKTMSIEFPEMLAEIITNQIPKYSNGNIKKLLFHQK
Oxysterols receptor LXR-beta (Homo sapiens), sequence (P55055 whole entry, looked up, the tested form may be a part): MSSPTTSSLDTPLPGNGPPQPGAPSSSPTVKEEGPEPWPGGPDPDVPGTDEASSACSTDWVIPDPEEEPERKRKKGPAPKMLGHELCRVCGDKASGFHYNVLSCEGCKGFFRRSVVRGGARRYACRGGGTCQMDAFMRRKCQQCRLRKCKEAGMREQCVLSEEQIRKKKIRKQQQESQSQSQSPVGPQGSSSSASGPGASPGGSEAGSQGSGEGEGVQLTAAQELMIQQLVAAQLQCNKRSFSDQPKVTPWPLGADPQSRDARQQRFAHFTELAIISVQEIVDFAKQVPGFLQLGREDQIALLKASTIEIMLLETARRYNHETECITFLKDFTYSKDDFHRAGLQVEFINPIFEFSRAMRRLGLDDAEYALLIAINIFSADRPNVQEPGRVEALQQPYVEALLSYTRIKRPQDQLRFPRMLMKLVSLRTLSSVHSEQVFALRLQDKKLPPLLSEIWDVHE
Myc proto-oncogene protein (Homo sapiens), sequence (P01106 whole entry, looked up): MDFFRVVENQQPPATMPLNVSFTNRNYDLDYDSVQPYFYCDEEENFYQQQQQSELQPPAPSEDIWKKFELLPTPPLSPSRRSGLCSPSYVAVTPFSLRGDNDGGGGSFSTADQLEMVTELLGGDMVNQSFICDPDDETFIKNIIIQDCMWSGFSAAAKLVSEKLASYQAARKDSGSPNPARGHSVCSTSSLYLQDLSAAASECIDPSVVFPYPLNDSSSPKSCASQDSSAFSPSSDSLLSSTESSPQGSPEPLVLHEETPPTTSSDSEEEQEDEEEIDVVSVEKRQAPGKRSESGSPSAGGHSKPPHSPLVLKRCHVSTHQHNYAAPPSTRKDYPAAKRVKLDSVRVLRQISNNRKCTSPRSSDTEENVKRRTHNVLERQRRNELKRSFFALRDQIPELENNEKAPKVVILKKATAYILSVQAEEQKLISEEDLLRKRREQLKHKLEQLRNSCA
Bile acid receptor (Homo sapiens), sequence (Q96RI1 whole entry, looked up, the tested form may be a part): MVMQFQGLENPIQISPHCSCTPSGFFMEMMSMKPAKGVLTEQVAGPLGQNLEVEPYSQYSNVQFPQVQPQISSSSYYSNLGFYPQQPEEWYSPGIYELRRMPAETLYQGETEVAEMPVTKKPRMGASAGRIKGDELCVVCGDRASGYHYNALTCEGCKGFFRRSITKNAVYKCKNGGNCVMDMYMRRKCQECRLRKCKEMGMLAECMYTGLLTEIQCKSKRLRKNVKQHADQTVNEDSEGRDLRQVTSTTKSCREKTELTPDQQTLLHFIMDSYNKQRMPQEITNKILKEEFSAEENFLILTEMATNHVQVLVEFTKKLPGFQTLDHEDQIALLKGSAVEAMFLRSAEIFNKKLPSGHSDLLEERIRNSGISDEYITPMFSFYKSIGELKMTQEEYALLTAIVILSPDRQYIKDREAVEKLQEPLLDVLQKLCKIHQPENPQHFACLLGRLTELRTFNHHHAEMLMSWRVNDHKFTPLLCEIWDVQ

Cc1ccc(C(C)C)cc1
not listed: [16] | [17] | [18] | [19] | [20]
inactive: all other assays above

CN(C[C@@H](CC[N+]12CCC(C3CCCCC3)(CC1)CC2)c1ccc(Cl)c(Cl)c1)C(=O)c1cc(C(F)(F)F)cc(C(F)(F)F)c1
active: [17] 18.4 µM | [11] 23.5 µM | [12] 14.3 µM | [13] 31.9 µM | [14] 30.4 µM
not listed: [1] | [2] | [19] | [20]
inactive: all other assays above

CCCC(=O)OCCC(C)C
active: [4] 1.84 µM
not listed: [15] | [16] | [17] | [20]
inactive: all other assays above

CCN(Cc1cccc(S(=O)(=O)O)c1)c1ccc(C(=C2C=CC(=[N+](CC)Cc3cccc(S(=O)(=O)O)c3)C=C2)c2ccccc2S(=O)(=O)[O-])cc1
not listed: [1] | [2] | [15] | [16] | [17] | [20]
inactive: all other assays above

CC(O)CC(C)(C)O (configuration not stated)
not listed: [2] | [19] | [20]
inactive: all other assays above

Cc1ncc(CO)c(CO)c1O
not listed: [16] | [17] | [18]
inactive: all other assays above

CC(C)(O)c1ccc(CNC(=O)c2cccnc2Oc2ccc3nonc3c2)cc1
active: [16] 48.6 µM | [15] 1.08 µM
not listed: [1] | [19] | [20]
inactive: all other assays above
